Test results: PubChem BioAssay (EPA / NIEHS)
Values joined by “and” are separate entries in the source; they are usually repeats but may differ in a detail not shown here. Equal entries are not always repeated. Active and inactive are the calls of the source. The calls were made as follows: active = hit-call score of the fitted dose curve at least 0.9, where 1 is the maximum; inactive = score below 0.9.

Read-out: Matrix Metallopeptidase 9 (MMP9), MMP9 (gene 4318)
Experiment: BSK_KF3CT_MMP9: BioMAP Diversity Plus: KF3CT Assay for Matrix Metallopeptidase 9 (MMP9) Biomarker Activity (AID 2283074);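 as to AC50: MMP9 protein level quantified by ELISA in the co-culture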
Details: primary human keratinocytes with fibroblasts; actives raise or lower the signal
How it was run: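 Values come from bidirectional fitting relative to DMSO of MMP-9 levels, which were measured by ELISA. Measurements were taken 24 h after chemical dosing of a keratinocyte and foreskin fibroblast co-culture.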

Question: For `C=CC(=O)OCC(Br)CBr` (configuration not stated), which AC50 is on record?
Answer: 28.1 µM (active)

Question: How did the outcome turn out when `O=C(Nc1ccccc1SSc1ccccc1NC(=O)c1ccccc1)c1ccccc1` was run?
Answer: inactive

Question: `CCOc1nc(F)cc2nc(S(=O)(=O)Nc3c(Cl)cccc3C(=O)OC)nn12` was tested. Which outcome did it give?
Answer: inactive

Question: `N#[N+]c1ccc2c(S(=O)(=O)[O-])cccc2c1O` was tested. Which outcome did it give?
Answer: inactive

Question: With `COCc1c(C(C)C)nc(C(C)C)c(/C=C/[C@@H](O)C[C@@H](O)CC(=O)O)c1-c1ccc(F)cc1` as the molecule, how does the outcome read?
Answer: inactive

Question: How did the outcome turn out when `CCCCC(CC)COC(=O)c1ccccc1O` (configuration not stated) was run?
Answer: inactive

Question: `O=C1CCCN1CCO` was tested. Which outcome did it give?
Answer: inactive

Question: With `CC1OC1C1CCC2(C)OC2C1` (configuration not stated) as the molecule, how does the outcome read?
Answer: inactive

Question: How did the outcome turn out when `CCO[Si](C)(OCC)OCC` was run?
Answer: inactive

Question: For `C=CCOCC(O)CCl` (configuration not stated), which outcome is on record?
Answer: inactive

Question: With `C#CC1(O)CC[C@H]2[C@@H]3CCC4=CCCC[C@@H]4[C@H]3CC[C@@]21C` (some centres not stated) as the molecule, how does the AC50 read?
Answer: 31.9 µM (active)

Question: Which AC50 does the source give for `O=C(Cl)c1cc(C(=O)Cl)cc(C(=O)Cl)c1` here?
Answer: 32.3 µM (active)

Question: For `CCCCCCCCCCCCCCCC[N+](C)(C)CC`, which AC50 is on record?
Answer: 1.68 µM (active)

Question: Which outcome does the source give for `CN1C(=O)N(C)C(O)C1O` (configuration not stated) here?
Answer: inactive

Question: `CCCCNc1ccc(NCCCC)c2c1C(=O)c1ccccc1C2=O` was tested. Which outcome did it give?
Answer: inactive

Question: `C=C[Si](OC(C)=O)(OC(C)=O)OC(C)=O` was tested. Which outcome did it give?
Answer: inactive

Question: `Nc1ccc(N)c(Cl)c1` was tested. Which AC50 did it give?
Answer: 20 µM (active) and 18.3 µM (active)

Question: `O=Nc1ccc(O)cc1` was tested. Which outcome did it give?
Answer: inactive

Question: `C=CCOc1c(Br)cc(Br)cc1Br` was tested. Which AC50 did it give?
Answer: 20 µM (active)

Question: How did the outcome turn out when `CCCCCCCCc1ccc(Nc2ccc(CCCCCCCC)cc2)cc1` was run?
Answer: inactive

Question: Which AC50 does the source give for `CCCCC/C=C\C/C=C\CCCCCCCC(=O)OC` here?
Answer: 26.7 µM (active)

Question: How did the outcome turn out when `C=CC=CC=CCCCCC` was run?
Answer: inactive

Question: Which AC50 does the source give for `CC(C)(c1cc(Br)c(OCCO)c(Br)c1)c1cc(Br)c(OCCO)c(Br)c1` here?
Answer: 7.47 µM (active)

Question: How did the AC50 turn out when `O=C(c1ccc(O)cc1)c1ccc(O)cc1O` was run?
Answer: 18.4 µM (active) and 11.2 µM (active)

Question: `CCCCC(CC)COCC1CO1` (configuration not stated) was tested. Which outcome did it give?
Answer: inactive

Question: Which outcome does the source give for `O=c1c2ccccc2oc2ccccc12` here?
Answer: inactive

Question: With `S=C(NC1CCCCC1)NC1CCCCC1` as the molecule, how does the outcome read?
Answer: inactive

Question: With `CCOC(=O)c1ccccc1C(=C1C=C(Br)C(=O)C(Br)=C1)c1cc(Br)c(O)c(Br)c1` as the molecule, how does the AC50 read?
Answer: 3.55 µM (active) and 3.24 µM (active)

Question: How did the outcome turn out when `CO[Si](OC)(OC)c1ccccc1` was run?
Answer: inactive

Question: `CC(C)C(=O)C(C)C` was tested. Which outcome did it give?
Answer: inactive

Question: For `COc1ccc2nc(N)sc2c1`, which outcome is on record?
Answer: inactive

Question: For `c1ccc2c(c1)ccc1cc3c(ccc4ccccc43)cc12`, which outcome is on record?
Answer: inactive

Question: How did the AC50 turn out when `c1ccc2c(c1)ccc1ncccc12` was run?
Answer: 20 µM (active)

Question: Which AC50 does the source give for `C/C=C\C/C=C/CCCCCCCCOC(C)=O` here?
Answer: 29.5 µM (active)

Question: With `c1ccc(-c2ccccn2)nc1` as the molecule, how does the outcome read?
Answer: inactive

Question: With `CCO[Si](CCCN=C=O)(OCC)OCC` as the molecule, how does the outcome read?
Answer: inactive

Read-out: urokinase plasminogen activator (uPA), PLAU (gene 5328)
Experiment: BSK_KF3CT_uPA: BioMAP Diversity Plus: KF3CT Assay for urokinase plasminogen activator (uPA) Biomarker Activity (AID 2283075)
Details: primary human keratinocytes with fibroblasts; actives raise or lower the signal
How it was run: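 Values derive from bidirectional fitting against DMSO controls. Keratinocyte/foreskin fibroblast co-cultures received chemical; 24 h later uPA was detected by ELISA, with SRB total-protein staining in parallel wells for overt cytotoxicity.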

Question: Which AC50 does the source give for `C=CC(=O)OCC(Br)CBr` (configuration not stated) here?
Answer: 34.1 µM (active)

Question: `O=C(Nc1ccccc1SSc1ccccc1NC(=O)c1ccccc1)c1ccccc1` was tested. Which outcome did it give?
Answer: inactive

Question: With `CCOc1nc(F)cc2nc(S(=O)(=O)Nc3c(Cl)cccc3C(=O)OC)nn12` as the molecule, how does the outcome read?
Answer: inactive

Question: Which outcome does the source give for `N#[N+]c1ccc2c(S(=O)(=O)[O-])cccc2c1O` here?
Answer: inactive

Question: For `COCc1c(C(C)C)nc(C(C)C)c(/C=C/[C@@H](O)C[C@@H](O)CC(=O)O)c1-c1ccc(F)cc1`, which outcome is on record?
Answer: inactive

Question: For `CCCCC(CC)COC(=O)c1ccccc1O` (configuration not stated), which outcome is on record?
Answer: inactive

Question: `O=C1CCCN1CCO` was tested. Which outcome did it give?
Answer: inactive

Question: With `CC1OC1C1CCC2(C)OC2C1` (configuration not stated) as the molecule, how does the outcome read?
Answer: inactive

Question: Which outcome does the source give for `CCO[Si](C)(OCC)OCC` here?
Answer: inactive

Question: How did the outcome turn out when `C=CCOCC(O)CCl` (configuration not stated) was run?
Answer: inactive

Question: `C#CC1(O)CC[C@H]2[C@@H]3CCC4=CCCC[C@@H]4[C@H]3CC[C@@]21C` (some centres not stated) was tested. Which AC50 did it give?
Answer: 35.1 µM (active)

Question: Which AC50 does the source give for `O=C(Cl)c1cc(C(=O)Cl)cc(C(=O)Cl)c1` here?
Answer: 30.9 µM (active)

Question: For `CCCCCCCCCCCCCCCC[N+](C)(C)CC`, which AC50 is on record?
Answer: 7.22 µM (active)

Question: For `CN1C(=O)N(C)C(O)C1O` (configuration not stated), which outcome is on record?
Answer: inactive

Question: `CCCCNc1ccc(NCCCC)c2c1C(=O)c1ccccc1C2=O` was tested. Which outcome did it give?
Answer: inactive

Question: With `C=C[Si](OC(C)=O)(OC(C)=O)OC(C)=O` as the molecule, how does the outcome read?
Answer: inactive

Question: How did the outcome turn out when `Nc1ccc(N)c(Cl)c1` was run?
Answer: inactive

Question: For `O=Nc1ccc(O)cc1`, which outcome is on record?
Answer: inactive

Question: For `C=CCOc1c(Br)cc(Br)cc1Br`, which AC50 is on record?
Answer: 28.6 µM (active)

Question: Which outcome does the source give for `CCCCCCCCc1ccc(Nc2ccc(CCCCCCCC)cc2)cc1` here?
Answer: inactive

Question: For `CCCCC/C=C\C/C=C\CCCCCCCC(=O)OC`, which AC50 is on record?
Answer: 30.8 µM (active)

Question: For `C=CC=CC=CCCCCC`, which outcome is on record?
Answer: inactive

Question: `CC(C)(c1cc(Br)c(OCCO)c(Br)c1)c1cc(Br)c(OCCO)c(Br)c1` was tested. Which AC50 did it give?
Answer: 16.2 µM (active)

Question: `O=C(c1ccc(O)cc1)c1ccc(O)cc1O` was tested. Which outcome did it give?
Answer: inactive

Question: For `CCCCC(CC)COCC1CO1` (configuration not stated), which outcome is on record?
Answer: inactive

Question: `O=c1c2ccccc2oc2ccccc12` was tested. Which outcome did it give?
Answer: inactive

Question: For `S=C(NC1CCCCC1)NC1CCCCC1`, which outcome is on record?
Answer: inactive

Question: For `CCOC(=O)c1ccccc1C(=C1C=C(Br)C(=O)C(Br)=C1)c1cc(Br)c(O)c(Br)c1`, which AC50 is on record?
Answer: 3.6 µM (active) and 3.63 µM (active)

Question: With `CO[Si](OC)(OC)c1ccccc1` as the molecule, how does the outcome read?
Answer: inactive

Question: Which outcome does the source give for `CC(C)C(=O)C(C)C` here?
Answer: inactive

Question: Which outcome does the source give for `COc1ccc2nc(N)sc2c1` here?
Answer: inactive

Question: For `c1ccc2c(c1)ccc1cc3c(ccc4ccccc43)cc12`, which outcome is on record?
Answer: inactive

Question: How did the outcome turn out when `c1ccc2c(c1)ccc1ncccc12` was run?
Answer: inactive

Question: `C/C=C\C/C=C/CCCCCCCCOC(C)=O` was tested. Which outcome did it give?
Answer: inactive

Question: Which outcome does the source give for `c1ccc(-c2ccccn2)nc1` here?
Answer: inactive

Question: For `CCO[Si](CCCN=C=O)(OCC)OCC`, which outcome is on record?
Answer: inactive
